Results reported in PubChem BioAssay.
The source made the active and inactive calls.

How the values were obtained:
[1] = tested on: Plasmodium falciparum Sir2 (PF13_0152, Sir2A); assay: pfSir2 binders on small-molecule microarrays, primary screen, biochemical, small-molecule microarray, 635 nm fluorescence (AID 1098); settings: small-molecule microarray binding, fluorescence 635 nm; higher = more signal;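 further: score merges spot fluorescence intensity with its signal-to-noise ratio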
[2] = small-molecule microarray binders of probe aDKK1, primary screen, biochemical, biotinylated probe, 635/667 nm fluorescence (AID 1099); settings: higher = more signal;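 further: score merges 667nm spot fluorescence with signal to noise across triplicate slides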
[3] = small-molecule microarray binders of probe aCHRDL2, primary screen, biochemical, biotinylated probe, 635/667 nm fluorescence (AID 1100); settings: higher = more signal
[4] = splicing luciferase reporter signal modulators, primary screen, spliceosome inhibition project, cell-based, HEK293, splice +/- reporter (AID 1101); settings: luminescence, 24 h, higher = more signal, called active from +8 up or from −8 down;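 further: HEK293 cells carrying a splicing-competent luciferase reporter gene; test concentration not given here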
[5] = biological target: Fibroblast growth factor 10 (Homo sapiens) (UniProt O15520); assay: FGF10 binders on small-molecule microarrays, primary screen, biochemical, small-molecule microarray, 635 nm fluorescence (AID 1102); settings: FGF10 binding, fluorescence 635 nm, higher = more signal
Sequence of Fibroblast growth factor 10 (Homo sapiens) (O15520 whole entry, looked up): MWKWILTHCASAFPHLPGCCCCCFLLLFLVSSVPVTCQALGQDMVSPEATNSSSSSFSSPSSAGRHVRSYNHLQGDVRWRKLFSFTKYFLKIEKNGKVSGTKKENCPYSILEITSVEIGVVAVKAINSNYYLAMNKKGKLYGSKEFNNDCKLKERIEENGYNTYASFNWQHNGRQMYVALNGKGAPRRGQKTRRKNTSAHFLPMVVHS

[6] = tested on: glycogen synthase kinase-3 (GSK3A per assay name; protocol says GSK3B); assay: GSK3 binders on small-molecule microarrays, primary screen, biochemical, small-molecule microarray, 635 nm fluorescence, GSK3A (AID 1103); settings: small-molecule microarray binding, fluorescence 635 nm; higher = more signal; further: the record names both GSK3A and GSK3B
[7] = biological target: Epidermal growth factor receptor (Homo sapiens) (UniProt P00533); assay: EGFR binders on small-molecule microarrays, primary screen, biochemical, small-molecule microarray, 635 nm fluorescence (AID 1104); settings: EGFR binding, higher = more signal;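 further: score merges 667 nm emission intensity with spot signal to noise over triplicate slides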
Sequence of Epidermal growth factor receptor (Homo sapiens) (P00533 whole entry, looked up): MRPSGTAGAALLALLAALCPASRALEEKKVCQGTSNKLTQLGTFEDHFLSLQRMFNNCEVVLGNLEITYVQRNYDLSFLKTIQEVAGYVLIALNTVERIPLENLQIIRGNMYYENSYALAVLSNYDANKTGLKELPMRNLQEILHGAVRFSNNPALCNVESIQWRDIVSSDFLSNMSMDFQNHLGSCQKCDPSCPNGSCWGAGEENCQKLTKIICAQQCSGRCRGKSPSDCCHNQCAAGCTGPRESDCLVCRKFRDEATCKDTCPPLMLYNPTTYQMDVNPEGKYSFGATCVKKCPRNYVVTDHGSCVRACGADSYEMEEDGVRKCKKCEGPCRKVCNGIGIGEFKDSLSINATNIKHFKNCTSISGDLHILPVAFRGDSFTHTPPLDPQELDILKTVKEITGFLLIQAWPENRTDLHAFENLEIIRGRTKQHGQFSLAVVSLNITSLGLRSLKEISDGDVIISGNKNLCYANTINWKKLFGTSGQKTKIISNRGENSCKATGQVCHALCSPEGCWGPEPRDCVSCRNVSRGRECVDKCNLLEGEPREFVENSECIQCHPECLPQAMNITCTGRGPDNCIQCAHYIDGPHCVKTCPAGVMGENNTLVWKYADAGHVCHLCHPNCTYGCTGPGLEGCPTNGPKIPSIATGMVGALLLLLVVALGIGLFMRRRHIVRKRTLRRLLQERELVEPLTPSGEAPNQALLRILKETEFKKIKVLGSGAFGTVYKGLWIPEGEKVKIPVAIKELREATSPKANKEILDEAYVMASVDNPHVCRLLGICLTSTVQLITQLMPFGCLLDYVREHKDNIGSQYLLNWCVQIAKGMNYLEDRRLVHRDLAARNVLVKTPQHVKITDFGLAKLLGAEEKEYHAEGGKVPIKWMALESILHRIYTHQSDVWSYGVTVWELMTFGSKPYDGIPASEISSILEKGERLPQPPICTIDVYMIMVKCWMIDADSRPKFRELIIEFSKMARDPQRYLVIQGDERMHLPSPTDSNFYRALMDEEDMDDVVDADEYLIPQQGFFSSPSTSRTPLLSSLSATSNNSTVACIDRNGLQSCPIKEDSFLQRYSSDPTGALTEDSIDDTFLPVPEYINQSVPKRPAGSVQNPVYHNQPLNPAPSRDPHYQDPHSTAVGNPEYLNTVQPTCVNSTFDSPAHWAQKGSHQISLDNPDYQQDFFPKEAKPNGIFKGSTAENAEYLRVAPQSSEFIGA

[8] = biological target: Follistatin-related protein 3 (Homo sapiens) (UniProt O95633); assay: FSTL3 binders on small-molecule microarrays, primary screen, biochemical, small-molecule microarray, 635 nm fluorescence (AID 1105); settings: FSTL3 binding, higher = more signal;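 further: score merges emission near 667 nm and signal to noise per printed spot across three slides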
Sequence of Follistatin-related protein 3 (Homo sapiens) (O95633 whole entry, looked up): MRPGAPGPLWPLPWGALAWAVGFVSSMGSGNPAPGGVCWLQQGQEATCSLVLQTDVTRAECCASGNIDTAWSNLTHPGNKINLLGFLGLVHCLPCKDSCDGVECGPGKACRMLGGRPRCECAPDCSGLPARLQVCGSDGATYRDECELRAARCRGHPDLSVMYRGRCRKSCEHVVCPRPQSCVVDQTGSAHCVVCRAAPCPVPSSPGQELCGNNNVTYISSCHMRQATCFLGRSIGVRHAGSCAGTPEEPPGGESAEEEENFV

[9] = biological target: Dickkopf-related protein 1 (Homo sapiens) (UniProt O94907); assay: DKK1 binders on small-molecule microarrays, primary screen, biochemical, small-molecule microarray, 635 nm fluorescence scan (AID 1106); settings: DKK1 binding, higher = more signal;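 further: score merges emission near 667 nm with signal to noise over three replicate slides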
Sequence of Dickkopf-related protein 1 (Homo sapiens) (O94907 whole entry, looked up): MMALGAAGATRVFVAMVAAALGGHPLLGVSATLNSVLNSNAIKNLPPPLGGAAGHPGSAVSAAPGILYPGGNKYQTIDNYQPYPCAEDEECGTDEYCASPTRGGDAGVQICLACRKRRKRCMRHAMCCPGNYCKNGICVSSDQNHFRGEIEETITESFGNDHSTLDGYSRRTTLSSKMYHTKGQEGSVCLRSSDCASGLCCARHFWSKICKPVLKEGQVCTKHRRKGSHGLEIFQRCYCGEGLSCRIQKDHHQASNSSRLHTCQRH

[10] = tested on: Inhibin beta A chain (activin A); assay: INHBA (activin A) binders on microarrays, primary screen, biochemical, small-molecule microarray, 635 nm fluorescence scan (AID 1107); settings: small-molecule microarray binding, higher = more signal;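 further: mouse activin A protein probed at 4.33 µg/mL on printed slides; score merges bound-protein fluorescence near 667 nm with spot signal-to-noise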
[11] = tested on: Human papillomavirus type 1a protein E7 (residues 44-93); assay: HPV1a E7 fragment binders on microarrays, primary screen, biochemical, small-molecule microarray, residues 44-93, 635 nm fluorescence (AID 1108); settings: small-molecule microarray binding, fluorescence 635 nm; higher = more signal;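 further: E7 fragment applied at 1 µg/mL in TBST for 1 h at 4 C; score combines spot fluorescence with its signal to noise ratio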
[12] = modulators of HCV replicon luciferase signal, primary screen, HCV replication inhibitor project, Huh7 cells, luciferase reporter (AID 1109); settings: 48 h, higher = more signal;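 further: huh7 hepatoma cells harbouring a luciferase neomycin HCV replicon reporter; luciferase luminescence as measure of HCV replicon replication; test concentration not given here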
[13] = biological target: Left-right determination factor 2 (Homo sapiens) (UniProt O00292); assay: LEFTY2 binders on small-molecule microarrays, primary screen, biochemical, small-molecule microarray, 635 nm fluorescence scan (AID 1110); settings: LEFTY2 binding, higher = more signal
Sequence of Left-right determination factor 2 (Homo sapiens) (O00292 whole entry, looked up): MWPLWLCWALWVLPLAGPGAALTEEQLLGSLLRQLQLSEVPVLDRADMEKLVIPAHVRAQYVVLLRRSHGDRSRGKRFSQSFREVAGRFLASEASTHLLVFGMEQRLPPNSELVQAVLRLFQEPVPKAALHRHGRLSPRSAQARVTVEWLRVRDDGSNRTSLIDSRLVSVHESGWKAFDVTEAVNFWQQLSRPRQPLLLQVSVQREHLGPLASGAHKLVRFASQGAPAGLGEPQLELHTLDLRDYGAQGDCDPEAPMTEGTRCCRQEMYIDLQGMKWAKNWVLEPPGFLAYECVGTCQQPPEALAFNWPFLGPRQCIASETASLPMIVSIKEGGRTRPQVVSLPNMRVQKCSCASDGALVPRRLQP

[14] = biological target: Calmodulin-1 (Homo sapiens) (UniProt P0DP23); assay: CALM1 binders on microarrays, EGTA buffer, profiling panel, biochemical, small-molecule microarray, Cy5-labelled CALM1 (AID 1111); settings: Cy5-CALM1 binding fluorescence, higher = more signal;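 further: labelled calmodulin applied in Tris saline Tween buffer holding calcium plus EGTA and DTT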
[15] = biological target: Calmodulin-1 (Homo sapiens) (UniProt P0DP23); assay: calcium-bound CALM1 binders on microarrays, profiling panel, artefact control for SMM control-protein annotation, biochemical, small-molecule microarray, Cy5-labelled CALM1, plus calcium (AID 1112); settings: Cy5-CALM1 binding fluorescence, higher = more signal;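 further: score merges spot fluorescence with signal to noise from triplicate slides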
[16] = small-molecule microarray binders of probe aWnt5a, primary screen, biochemical, biotinylated probe, 635/667 nm fluorescence (AID 1113); settings: higher = more signal;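 further: score merges 667 nm fluorescence intensity with signal-to-noise per printed feature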
[17] = small-molecule microarray binders of probe aShh, primary screen, biochemical, biotinylated probe, 635/667 nm fluorescence (AID 1114); settings: higher = more signal;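 further: probe is biotin-labelled aShh protein from a stem cell growth factor screen; measures binding of labelled protein to compounds printed on the slide; score merges feature fluorescence at 667 nm with signal-to-noise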
[18] = small-molecule microarray binders of probe aNog, primary screen, biochemical, biotinylated probe, 635/667 nm fluorescence (AID 1115); settings: higher = more signal;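 further: probe is biotinylated aNog protein used at 0.15 µg/mL for 1 h at 4 C; z-score combines 667 nm fluorescence of each spot with its signal to noise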
[19] = biological target: Torsin-1A-interacting protein 1 (Homo sapiens) (UniProt Q5JTV8); assay: LAP1 binders from COS7 cell lysate, primary screen, small-molecule microarray, 635/667 nm fluorescence (AID 1116); settings: COS7-hLAP1 lysate binding, 635 nm fluorescence, higher = more signal
Sequence of Torsin-1A-interacting protein 1 (Homo sapiens) (Q5JTV8 whole entry, looked up): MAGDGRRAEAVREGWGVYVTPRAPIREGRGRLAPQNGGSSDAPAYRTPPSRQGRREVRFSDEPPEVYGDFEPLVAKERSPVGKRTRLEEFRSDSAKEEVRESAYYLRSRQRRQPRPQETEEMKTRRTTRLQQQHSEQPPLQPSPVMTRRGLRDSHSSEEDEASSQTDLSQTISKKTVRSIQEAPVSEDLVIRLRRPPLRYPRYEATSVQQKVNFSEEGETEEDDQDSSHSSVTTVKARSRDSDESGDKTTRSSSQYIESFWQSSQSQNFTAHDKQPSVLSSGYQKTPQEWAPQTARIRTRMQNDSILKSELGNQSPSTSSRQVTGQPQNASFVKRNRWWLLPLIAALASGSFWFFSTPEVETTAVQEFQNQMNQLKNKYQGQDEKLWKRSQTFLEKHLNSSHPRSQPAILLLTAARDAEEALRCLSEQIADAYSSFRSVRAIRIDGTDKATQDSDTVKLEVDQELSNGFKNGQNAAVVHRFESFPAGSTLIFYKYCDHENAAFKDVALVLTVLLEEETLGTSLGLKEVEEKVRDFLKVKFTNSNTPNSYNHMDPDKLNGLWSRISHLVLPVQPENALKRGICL

[20] = biological target: Alpha-bungarotoxin (Bungarus multicinctus) (UniProt P60615); assay: alpha-bungarotoxin binders on microarray, profiling panel, artefact control for SMM control protein annotation, biochemical, small-molecule microarray, Alexa647 label, 635/667 nm fluorescence (AID 1117); settings: alpha-BTX-A647 binding fluorescence, higher = more signal
Sequence of Alpha-bungarotoxin (Bungarus multicinctus) (P60615 whole entry, looked up): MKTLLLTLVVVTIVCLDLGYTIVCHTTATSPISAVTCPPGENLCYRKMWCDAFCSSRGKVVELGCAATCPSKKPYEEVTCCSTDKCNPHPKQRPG

SMILES	composite z-score [1]	composite z-score [2]	composite z-score [3]	z-score [4]	composite z-score [5]	composite z-score [6]	composite z-score [7]	composite z-score [8]	composite z-score [9]	composite z-score [10]	composite z-score [11]	z-score [12]	composite z-score [13]	composite z-score [14]	composite z-score [15]	composite z-score [16]	composite z-score [17]	composite z-score [18]	composite z-score [19]	composite z-score [20]
CCOC(=O)C[C@H]1[C@H](OC(=O)Cc2ccc3c(c2)OCO3)[C@@H](NC(=O)CC(C)C)c2cc(OCCCO)ccc2N1C(=O)c1ccc2ccccc2n1	1.26	0.0956	-0.252	-0.881 (inactive)	0.891	0.614	0.255	1.19	0.743	0.242	1	-0.699	0.305	0.42	-0.717	-0.0405	-0.221	-0.0208	0.633	0.185
COC(=O)C[C@H]1O[C@]2(C(=O)N(C)c3ccccc32)[C@@H](C)[C@@H]1[Si](C)(C)c1ccccc1	-0.0153	-0.0571	-0.261	-1.25 (inactive)	0.988	0.96	0.753	0.837	1.11	-0.399	0.623	-2.1	0.469	-0.0495	-0.401	-0.124	0.318	-0.0446	0.0282	0.586
Cc1ccc(S[C@]2(C(=O)NCc3ccccc3)CC(=O)N(Cc3ccccc3C(F)(F)F)[C@@H]2c2ccc(CO)cc2I)cc1	1.62	0.211	0.831	-0.494 (inactive)	-0.557	-0.498	-1.3	-0.793	-0.749	1.07	-0.565	-1.64	-0.916	-0.348	0.549	-0.124	-0.334	0.389	0.662	-0.593
COC(=O)[C@@]1(Cc2ccccc2)[C@H]2c3cc(C(=O)N(C)C)n(Cc4ccc(Cl)c(C(F)(F)F)c4)c3C[C@H]2CN1C(=O)c1ccccc1	0.685	0.841	1.02	-1.45 (inactive)	1.37	1.31	0.603	1.45	0.283	1.29	1.37	-2.61	0.533	1.49	1.06	0.315	1.24	1.91	0.636	0.995
COc1ccc(C(O)C2C=CC3C(=O)N(C)C(=O)C3N2Nc2ccccc2)cc1 (stereo not given)	0.454	-0.0205	0.87	-0.52 (inactive)	0.663	0.925	0.468	0.441	0.312	0.979	1.22	-1.14	-0.132	0.675	0.283	0.0792	0.462	1.76	0.916	1.38
COCCCNC(=O)[C@]1(Cc2ccccc2CN=[N+]=[N-])N=C(c2ccc(OCCCO)cc2)O[C@@H]1c1ccccc1N=[N+]=[N-]	0.427	1.36	1.38	-0.486 (inactive)	0.575	0.672	0.003	0.205	0.0122	1.4	0.693	-2.06	-0.581	1.27	1.18	0.133	1.16	0.467	0.939	2.35
C[C@H]1C2[C@H](Cc3ccccc3)NC(=O)[C@]23C(=O)N[C@@H](Cc2ccccc2)C(=O)N2CCC[C@H]2C(=O)NC/C=C/CC/C=C/C3[C@@H]2O[C@]12C (stereo not given in full)	1.26	-0.297	-0.684	0.437 (inactive)	1.38	0.769	-0.0947	0.895	0.272	0.87	0.611	-0.382	0.148	-0.133	-0.945	-0.156	-0.221	-0.0503	0.0565	0.857
O=C1O[C@@H](c2ccccc2)[C@@H](c2ccccc2)N2[C@@H](c3ccccc3OCCO)[C@]3(C(=O)Nc4ccc(C#CC5(O)CCCCCC5)cc43)[C@@H](C(=O)N3CCCCCCC3)[C@H]12	2.16	3.21	1.84	-1.3 (inactive)	1.66	1.45	2.09	1.77	2.68	1.91	1.61	-2.22	1.87	3.06	1.82	1.65	3.04	3.8	5.6	4.54
COc1ccc([Si](C)(C)[C@H]2[C@H](CC(=O)N(CCO)Cc3ccccc3)O[C@@]3(C(=O)N(Cc4ccc(N5C(=O)c6cccc7cccc5c67)cc4)c4ccccc43)[C@@H]2C)cc1	0.899	0.0486	0.0598	-1.1 (inactive)	0.994	-0.461	0.303	0.614	0.541	0.803	1.28	-3.78	0.544	0.605	0.103	0.0495	0.19	0.945	0.869	0.753
C=CCNC(=O)[C@H]1[C@@H]2C(=O)O[C@@H](c3ccccc3)[C@@H](c3ccccc3)N2[C@@H](c2ccc(O)cc2)[C@]12C(=O)N(C(=O)OCCOC)c1ccc(C#Cc3ccc(OC)cc3)cc12	1.21	-0.0387	0.478	-0.294 (inactive)	0.88	1.08	0.215	0.448	0.211	0.794	1.33	-1.09	0.254	1.38	-0.0807	-0.001	0.229	-0.477	0.42	0.286
